# Assay results reported in article PMC7862700, “An all-to-all approach to the identification of sequence-specific readers for epigenetic DNA modifications on cytosine”.
# Assays:
# Experiment in all cases: DAPPL (digital affinity profiling via proximity ligation, sequencing); 10 mM Tris-HCl pH 7.5, 50 mM NaCl, 1 mM DTT, 4% glycerol, room temperature, 30 min; GST-TFs on glutathione beads, 16-mer random dsDNA library, 0.1% formaldehyde crosslink after washing; high values mean tight binding
# Settings in all cases: protein: recombinant; tags: N-terminal GST; dsDNA, one strand shown
# [1] = molecular target: T1, ELK1 (Homo sapiens, UniProt P19419 1-428)
# T1 sequence: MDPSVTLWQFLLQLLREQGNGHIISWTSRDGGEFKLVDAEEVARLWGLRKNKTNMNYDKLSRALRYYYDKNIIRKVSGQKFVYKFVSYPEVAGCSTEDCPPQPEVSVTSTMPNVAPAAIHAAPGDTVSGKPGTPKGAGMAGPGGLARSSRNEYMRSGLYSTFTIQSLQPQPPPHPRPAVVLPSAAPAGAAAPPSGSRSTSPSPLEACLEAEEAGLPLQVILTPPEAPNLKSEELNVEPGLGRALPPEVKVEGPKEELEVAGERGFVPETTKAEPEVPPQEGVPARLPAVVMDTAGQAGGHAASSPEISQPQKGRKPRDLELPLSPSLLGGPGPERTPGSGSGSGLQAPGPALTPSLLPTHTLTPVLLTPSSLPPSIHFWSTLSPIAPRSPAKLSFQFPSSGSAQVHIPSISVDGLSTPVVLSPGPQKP
# How it was run: (§1)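 Binding signal is defined as a hexamer's read frequency for one factor over its frequency for the tag-only sample. To obtain reads, GST-fused human transcription factors were expressed in yeast, captured on glutathione beads, barcoded with DNA and pooled with that sample. Pools met 200 nmole of a 16-mer random double-stranded DNA library in Tris/NaCl/DTT/glycerol buffer for 30 min at room temperature before washing, 0.1% formaldehyde crosslinking, proximity ligation (BsaI/T4 ligase, 1 h, 37 °C), PCR and Illumina NextSeq500 sequencing.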
# [2] = molecular target: T2, GABPA (Homo sapiens, UniProt Q06546 1-454)
# T2 sequence: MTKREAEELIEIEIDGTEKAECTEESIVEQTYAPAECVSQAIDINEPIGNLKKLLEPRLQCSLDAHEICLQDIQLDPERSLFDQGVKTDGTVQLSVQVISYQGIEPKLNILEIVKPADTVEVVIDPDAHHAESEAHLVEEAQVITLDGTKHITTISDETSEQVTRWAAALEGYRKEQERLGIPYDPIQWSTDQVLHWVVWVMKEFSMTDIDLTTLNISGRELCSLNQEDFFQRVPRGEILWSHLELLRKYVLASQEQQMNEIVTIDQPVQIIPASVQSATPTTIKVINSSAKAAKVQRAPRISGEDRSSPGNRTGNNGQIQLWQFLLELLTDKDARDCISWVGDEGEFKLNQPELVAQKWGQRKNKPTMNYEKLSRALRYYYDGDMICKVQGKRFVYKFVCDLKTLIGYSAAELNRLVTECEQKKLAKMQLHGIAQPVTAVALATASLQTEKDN
# How it was run: as §1
# [3] = molecular target: T3, ERG (Homo sapiens, UniProt P11308 1-479)
# T3 sequence: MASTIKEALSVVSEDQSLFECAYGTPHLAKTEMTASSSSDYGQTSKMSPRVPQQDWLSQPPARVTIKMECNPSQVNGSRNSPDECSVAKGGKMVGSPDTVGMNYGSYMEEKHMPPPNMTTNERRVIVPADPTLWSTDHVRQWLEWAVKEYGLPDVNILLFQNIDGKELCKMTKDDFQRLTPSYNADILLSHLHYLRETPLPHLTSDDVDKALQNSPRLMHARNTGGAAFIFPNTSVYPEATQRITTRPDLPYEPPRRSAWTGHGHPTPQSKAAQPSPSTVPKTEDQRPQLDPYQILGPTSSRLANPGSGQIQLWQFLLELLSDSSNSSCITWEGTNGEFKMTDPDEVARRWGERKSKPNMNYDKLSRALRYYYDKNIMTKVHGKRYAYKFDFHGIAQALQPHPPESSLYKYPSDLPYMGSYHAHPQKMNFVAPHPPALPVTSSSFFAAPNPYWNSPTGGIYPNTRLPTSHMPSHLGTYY
# How it was run: as §1
# [4] = molecular target: ELF1 (Homo sapiens, UniProt P32519 1-619)
# How it was run: as §1
# [5] = molecular target: T4, EHF (Homo sapiens, UniProt Q9NZC4 1-300)
# T4 sequence: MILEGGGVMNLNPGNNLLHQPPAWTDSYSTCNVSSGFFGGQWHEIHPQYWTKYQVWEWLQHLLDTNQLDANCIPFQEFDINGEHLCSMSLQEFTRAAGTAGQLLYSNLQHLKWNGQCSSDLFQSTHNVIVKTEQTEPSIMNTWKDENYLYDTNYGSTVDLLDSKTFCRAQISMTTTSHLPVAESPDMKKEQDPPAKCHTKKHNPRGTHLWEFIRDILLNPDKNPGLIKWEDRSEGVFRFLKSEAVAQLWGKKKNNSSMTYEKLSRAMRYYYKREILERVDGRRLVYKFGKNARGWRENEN
# How it was run: as §1
# [6] = molecular target: SPIB (Homo sapiens, UniProt Q01892 1-262)
# How it was run: as §1
# [7] = molecular target: T5, ELK3 (Homo sapiens, UniProt P41970 1-407)
# T5 sequence: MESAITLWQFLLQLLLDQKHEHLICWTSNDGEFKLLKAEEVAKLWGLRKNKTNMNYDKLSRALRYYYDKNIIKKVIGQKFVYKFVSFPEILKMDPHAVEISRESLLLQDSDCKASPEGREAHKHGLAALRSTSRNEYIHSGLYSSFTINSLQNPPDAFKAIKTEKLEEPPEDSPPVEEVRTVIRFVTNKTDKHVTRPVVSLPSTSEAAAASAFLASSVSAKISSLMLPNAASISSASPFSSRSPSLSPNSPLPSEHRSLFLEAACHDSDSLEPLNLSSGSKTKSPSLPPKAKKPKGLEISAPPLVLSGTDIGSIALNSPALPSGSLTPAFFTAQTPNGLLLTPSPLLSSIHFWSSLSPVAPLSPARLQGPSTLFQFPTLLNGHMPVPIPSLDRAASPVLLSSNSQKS
# How it was run: as §1
# [8] = molecular target: T6, SPIC (Homo sapiens, UniProt Q8N5J4 1-248)
# T6 sequence: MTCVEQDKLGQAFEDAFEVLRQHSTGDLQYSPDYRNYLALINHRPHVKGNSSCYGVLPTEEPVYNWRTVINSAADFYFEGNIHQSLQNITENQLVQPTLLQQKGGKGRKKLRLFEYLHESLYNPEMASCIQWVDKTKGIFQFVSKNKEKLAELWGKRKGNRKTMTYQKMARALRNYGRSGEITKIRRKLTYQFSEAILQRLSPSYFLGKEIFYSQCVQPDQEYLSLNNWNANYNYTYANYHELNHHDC
# How it was run: as §1
# [9] = molecular target: ELF4 (Homo sapiens, UniProt Q99607 1-663)
# How it was run: as §1
# [10] = molecular target: T7, ELK4 (Homo sapiens, UniProt P28324-2 1-405)
# T7 sequence: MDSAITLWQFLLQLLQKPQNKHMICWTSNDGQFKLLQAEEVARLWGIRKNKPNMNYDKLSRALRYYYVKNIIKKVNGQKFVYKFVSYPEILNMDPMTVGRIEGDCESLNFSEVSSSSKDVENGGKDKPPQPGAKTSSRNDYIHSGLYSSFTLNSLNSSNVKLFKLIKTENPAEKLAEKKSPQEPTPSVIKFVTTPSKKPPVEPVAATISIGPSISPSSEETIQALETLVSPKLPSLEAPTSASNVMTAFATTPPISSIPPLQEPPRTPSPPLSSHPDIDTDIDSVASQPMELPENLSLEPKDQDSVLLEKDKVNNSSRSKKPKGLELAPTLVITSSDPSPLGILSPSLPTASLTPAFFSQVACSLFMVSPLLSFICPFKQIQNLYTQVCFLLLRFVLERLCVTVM
# How it was run: as §1
# [11] = molecular target: T8, ELF3 (Homo sapiens, UniProt P78545 1-371)
# T8 sequence: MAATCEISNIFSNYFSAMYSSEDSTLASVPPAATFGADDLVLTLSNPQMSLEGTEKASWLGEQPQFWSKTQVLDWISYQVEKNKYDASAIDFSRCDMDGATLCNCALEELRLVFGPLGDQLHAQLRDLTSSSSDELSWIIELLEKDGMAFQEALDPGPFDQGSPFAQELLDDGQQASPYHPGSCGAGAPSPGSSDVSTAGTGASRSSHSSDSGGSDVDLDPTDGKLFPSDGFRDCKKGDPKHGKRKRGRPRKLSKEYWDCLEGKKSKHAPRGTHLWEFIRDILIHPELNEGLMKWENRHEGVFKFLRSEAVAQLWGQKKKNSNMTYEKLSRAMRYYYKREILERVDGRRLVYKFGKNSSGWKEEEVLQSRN
# How it was run: as §1
# [12] = molecular target: ETV1 (Homo sapiens, UniProt P50549 1-477)
# How it was run: as §1
# [13] = molecular target: T9, ERF (Homo sapiens, UniProt P50548 1-548)
# T9 sequence: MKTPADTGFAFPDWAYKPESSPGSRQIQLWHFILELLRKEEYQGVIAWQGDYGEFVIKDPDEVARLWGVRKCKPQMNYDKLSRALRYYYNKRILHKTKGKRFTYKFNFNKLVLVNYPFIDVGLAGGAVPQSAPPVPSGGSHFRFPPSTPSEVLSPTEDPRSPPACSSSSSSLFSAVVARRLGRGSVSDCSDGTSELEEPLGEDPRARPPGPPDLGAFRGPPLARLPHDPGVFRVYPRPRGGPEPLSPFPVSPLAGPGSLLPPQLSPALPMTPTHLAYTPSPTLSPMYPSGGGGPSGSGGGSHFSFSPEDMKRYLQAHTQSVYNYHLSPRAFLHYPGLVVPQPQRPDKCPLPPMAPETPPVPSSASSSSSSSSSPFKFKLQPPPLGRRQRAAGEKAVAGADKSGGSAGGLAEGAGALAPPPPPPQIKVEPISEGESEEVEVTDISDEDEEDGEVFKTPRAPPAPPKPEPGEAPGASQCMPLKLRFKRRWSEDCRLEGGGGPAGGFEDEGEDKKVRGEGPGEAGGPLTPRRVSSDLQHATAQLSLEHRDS
# How it was run: as §1
# [14] = molecular target: T10, ETV3L (Homo sapiens, UniProt Q6ZN32 1-361)
# T10 sequence: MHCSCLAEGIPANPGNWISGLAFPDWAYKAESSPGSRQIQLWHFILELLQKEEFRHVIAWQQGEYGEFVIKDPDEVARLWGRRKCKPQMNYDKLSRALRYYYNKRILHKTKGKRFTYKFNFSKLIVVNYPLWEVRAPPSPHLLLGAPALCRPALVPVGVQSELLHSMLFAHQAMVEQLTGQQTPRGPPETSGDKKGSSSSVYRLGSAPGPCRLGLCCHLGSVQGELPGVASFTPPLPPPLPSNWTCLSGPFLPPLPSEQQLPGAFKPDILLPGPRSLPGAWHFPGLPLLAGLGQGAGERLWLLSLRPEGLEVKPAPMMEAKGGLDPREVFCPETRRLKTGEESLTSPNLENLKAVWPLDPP
# How it was run: as §1
# [15] = molecular target: T11, ETS2 (Homo sapiens, UniProt P15036 1-469)
# T11 sequence: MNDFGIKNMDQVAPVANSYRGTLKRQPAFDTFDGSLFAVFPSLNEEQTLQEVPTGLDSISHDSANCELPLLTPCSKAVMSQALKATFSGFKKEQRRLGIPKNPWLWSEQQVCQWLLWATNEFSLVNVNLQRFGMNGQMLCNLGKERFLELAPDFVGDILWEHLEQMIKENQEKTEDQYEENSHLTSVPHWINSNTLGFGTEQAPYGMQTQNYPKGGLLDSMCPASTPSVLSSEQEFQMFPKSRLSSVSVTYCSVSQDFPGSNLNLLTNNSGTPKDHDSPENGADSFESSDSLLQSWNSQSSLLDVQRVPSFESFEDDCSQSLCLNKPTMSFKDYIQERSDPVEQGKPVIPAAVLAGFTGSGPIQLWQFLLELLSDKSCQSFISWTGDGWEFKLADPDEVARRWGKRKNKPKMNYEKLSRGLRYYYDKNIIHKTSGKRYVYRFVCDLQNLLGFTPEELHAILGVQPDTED
# How it was run: as §1
# [16] = molecular target: T12, ETV7 (Homo sapiens, UniProt Q9Y603 1-341)
# T12 sequence: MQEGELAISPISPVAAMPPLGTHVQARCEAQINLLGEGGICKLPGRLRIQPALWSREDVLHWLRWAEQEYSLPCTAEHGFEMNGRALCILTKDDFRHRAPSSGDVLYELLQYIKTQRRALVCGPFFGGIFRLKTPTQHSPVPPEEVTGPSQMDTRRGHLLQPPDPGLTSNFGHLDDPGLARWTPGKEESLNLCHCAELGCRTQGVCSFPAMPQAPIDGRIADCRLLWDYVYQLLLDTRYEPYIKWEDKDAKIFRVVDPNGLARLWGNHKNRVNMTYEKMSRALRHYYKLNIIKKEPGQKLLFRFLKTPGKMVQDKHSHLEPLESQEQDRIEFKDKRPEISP
# How it was run: as §1
# [17] = molecular target: T13, ETV3 (Homo sapiens, UniProt P41162-2 1-143)
# T13 sequence: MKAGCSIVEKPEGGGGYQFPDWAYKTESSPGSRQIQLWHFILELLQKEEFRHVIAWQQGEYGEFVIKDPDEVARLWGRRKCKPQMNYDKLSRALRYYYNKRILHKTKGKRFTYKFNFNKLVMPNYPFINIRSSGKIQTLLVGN
# How it was run: as §1
# [18] = molecular target: ETV6 (Homo sapiens, UniProt P41212 1-452)
# How it was run: as §1
# ELF1, sequence (P32519 whole entry): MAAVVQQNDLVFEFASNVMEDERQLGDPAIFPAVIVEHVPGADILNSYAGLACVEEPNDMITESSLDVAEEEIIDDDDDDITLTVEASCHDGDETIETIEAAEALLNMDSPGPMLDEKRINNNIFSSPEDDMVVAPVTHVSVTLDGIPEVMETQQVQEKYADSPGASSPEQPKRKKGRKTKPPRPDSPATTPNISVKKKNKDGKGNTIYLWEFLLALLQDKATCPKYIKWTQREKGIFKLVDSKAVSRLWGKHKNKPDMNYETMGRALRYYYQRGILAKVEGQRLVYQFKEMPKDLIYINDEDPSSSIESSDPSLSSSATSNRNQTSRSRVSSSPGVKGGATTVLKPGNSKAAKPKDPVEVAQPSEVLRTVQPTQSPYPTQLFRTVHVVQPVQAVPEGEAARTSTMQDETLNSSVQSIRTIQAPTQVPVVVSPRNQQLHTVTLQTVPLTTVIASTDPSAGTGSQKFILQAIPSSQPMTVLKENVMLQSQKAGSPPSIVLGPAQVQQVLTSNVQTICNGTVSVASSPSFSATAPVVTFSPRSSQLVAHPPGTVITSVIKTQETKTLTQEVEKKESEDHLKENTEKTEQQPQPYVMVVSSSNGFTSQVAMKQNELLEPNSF
# SPIB, sequence (Q01892 whole entry): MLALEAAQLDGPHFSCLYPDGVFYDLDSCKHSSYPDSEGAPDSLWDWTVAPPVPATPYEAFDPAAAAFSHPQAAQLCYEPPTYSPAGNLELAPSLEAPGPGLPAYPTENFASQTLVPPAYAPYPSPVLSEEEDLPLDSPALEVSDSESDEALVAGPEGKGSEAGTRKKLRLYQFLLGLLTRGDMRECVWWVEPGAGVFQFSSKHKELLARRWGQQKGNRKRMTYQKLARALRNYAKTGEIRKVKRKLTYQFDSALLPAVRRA
# ETV6, sequence (P41212 whole entry): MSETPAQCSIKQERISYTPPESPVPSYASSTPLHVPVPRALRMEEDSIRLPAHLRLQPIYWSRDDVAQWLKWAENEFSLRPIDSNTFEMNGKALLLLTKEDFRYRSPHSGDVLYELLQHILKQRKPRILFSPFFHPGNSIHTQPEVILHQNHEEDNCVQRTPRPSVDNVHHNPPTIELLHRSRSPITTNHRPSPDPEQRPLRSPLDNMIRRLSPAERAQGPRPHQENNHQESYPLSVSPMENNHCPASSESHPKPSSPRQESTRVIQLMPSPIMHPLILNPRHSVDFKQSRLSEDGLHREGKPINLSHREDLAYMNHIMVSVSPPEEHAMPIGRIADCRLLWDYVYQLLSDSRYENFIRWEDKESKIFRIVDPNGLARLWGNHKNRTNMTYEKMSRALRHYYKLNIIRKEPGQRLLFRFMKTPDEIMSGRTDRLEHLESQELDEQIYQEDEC
# ETV1, sequence (P50549 whole entry): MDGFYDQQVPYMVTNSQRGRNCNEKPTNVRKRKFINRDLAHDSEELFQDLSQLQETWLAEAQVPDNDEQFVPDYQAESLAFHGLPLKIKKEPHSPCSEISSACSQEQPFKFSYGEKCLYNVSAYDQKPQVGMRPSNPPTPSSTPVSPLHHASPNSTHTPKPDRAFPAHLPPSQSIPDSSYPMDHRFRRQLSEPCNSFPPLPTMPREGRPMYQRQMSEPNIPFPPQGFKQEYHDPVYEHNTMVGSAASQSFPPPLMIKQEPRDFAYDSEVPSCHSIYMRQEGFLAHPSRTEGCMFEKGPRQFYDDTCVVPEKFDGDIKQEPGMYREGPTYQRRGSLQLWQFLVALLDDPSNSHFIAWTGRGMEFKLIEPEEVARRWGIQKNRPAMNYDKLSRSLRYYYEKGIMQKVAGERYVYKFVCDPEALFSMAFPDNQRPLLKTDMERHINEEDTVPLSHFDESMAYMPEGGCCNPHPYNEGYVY
# ELF4, sequence (Q99607 whole entry): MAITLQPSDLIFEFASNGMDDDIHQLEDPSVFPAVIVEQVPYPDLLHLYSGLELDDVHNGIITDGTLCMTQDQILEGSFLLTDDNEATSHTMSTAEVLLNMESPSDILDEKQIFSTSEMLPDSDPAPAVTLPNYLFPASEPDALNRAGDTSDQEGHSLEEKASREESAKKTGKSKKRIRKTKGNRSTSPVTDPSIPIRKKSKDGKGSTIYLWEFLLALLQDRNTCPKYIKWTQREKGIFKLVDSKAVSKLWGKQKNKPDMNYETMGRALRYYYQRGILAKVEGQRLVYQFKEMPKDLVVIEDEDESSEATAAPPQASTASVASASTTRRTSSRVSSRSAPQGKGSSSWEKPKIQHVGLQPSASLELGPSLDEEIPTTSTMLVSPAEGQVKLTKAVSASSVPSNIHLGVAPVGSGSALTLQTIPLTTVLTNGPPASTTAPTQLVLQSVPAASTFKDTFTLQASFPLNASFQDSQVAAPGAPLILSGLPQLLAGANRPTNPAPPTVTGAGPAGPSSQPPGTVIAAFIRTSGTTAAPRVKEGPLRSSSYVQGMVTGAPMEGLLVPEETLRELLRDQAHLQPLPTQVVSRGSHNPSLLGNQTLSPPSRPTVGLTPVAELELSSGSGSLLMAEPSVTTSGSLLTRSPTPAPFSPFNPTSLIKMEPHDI
sequence,measurement,setting,value
TACAGC,binding signal,[1],"1.01 fold enrichment (6-mer frequency, TF over GST control)"
same,binding signal,[2],"1.07 fold enrichment (6-mer frequency, TF over GST control)"
same,binding signal,[3],"1.06 fold enrichment (6-mer frequency, TF over GST control)"
same,binding signal,[4],"1.13 fold enrichment (6-mer frequency, TF over GST control)"
same,binding signal,[5],"1.06 fold enrichment (6-mer frequency, TF over GST control)"
same,binding signal,[6],"1.04 fold enrichment (6-mer frequency, TF over GST control)"
same,binding signal,[7],"1.06 fold enrichment (6-mer frequency, TF over GST control)"
same,binding signal,[8],"1.02 fold enrichment (6-mer frequency, TF over GST control)"
same,binding signal,[9],"1.13 fold enrichment (6-mer frequency, TF over GST control)"
same,binding signal,[10],"1.02 fold enrichment (6-mer frequency, TF over GST control)"
same,binding signal,[11],"1.16 fold enrichment (6-mer frequency, TF over GST control)"
same,binding signal,[12],"1.03 fold enrichment (6-mer frequency, TF over GST control)"
same,binding signal,[13],"1.16 fold enrichment (6-mer frequency, TF over GST control)"
same,binding signal,[14],"1.08 fold enrichment (6-mer frequency, TF over GST control)"
same,binding signal,[15],"1.1 fold enrichment (6-mer frequency, TF over GST control)"
same,binding signal,[16],"1.09 fold enrichment (6-mer frequency, TF over GST control)"
same,binding signal,[17],"1.02 fold enrichment (6-mer frequency, TF over GST control)"
same,binding signal,[18],"1.1 fold enrichment (6-mer frequency, TF over GST control)"
